Test results: the supplement of paper PMC10849652
About 7,900 targets were measured; listed, in parts, are those with a hit and a random draw of the rest. About 0.6% of all pairs of compound and target were hits. Values without a mark were called inactive.

Assays:
Test in all cases: log2 fold change, soluble protein after heating vs DMSO (PISA); higher = thermal stabilisation; K562 cells, 10 uM, 30 min; active = over 0.2 and 3.5 SD of the protein, either way, in both replicates (recomputed)
[1] = compound: Cc1ccc(NC(=O)c2ccc(CN3CC[C@H](N(C)C)C3)c(C(F)(F)F)c2)cc1Nc1nccc(-c2cncnc2)n1 [bafetinib]
Summary of the method: (§1)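 Soluble protein was defined as the supernatant after 21,000xg for 90 min. It came from K562 cells at 2×10^6 cells/mL given 10 μM compound for 30 min, heated in aliquots for 3 min across 48°C-58°C, pooled, and extracted in PBS with 0.5% NP-40 at 4°C, and was quantified by TMTpro 16plex LC-MS/MS with equalised channel sums. Thermal stability against control samples, from duplicates, is reported as log2 fold change.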

[2] = compound: Cc1cccc(CC(=O)N2CCc3c2ccc(-c2cn(C)c4ncnc(N)c24)c3F)n1
Summary of the method: as §1

[3] = compound: Cc1cn(-c2cc(NC(=O)c3ccc(C)c(Nc4nccc(-c5cccnc5)n4)c3)cc(C(F)(F)F)c2)cn1 [nilotinib]
Summary of the method: as §1

[4] = compound: Cc1nc(Nc2n[nH]c3c2CN(C(=O)N[C@H](CN(C)C)c2ccccc2)C3(C)C)c2sccc2n1
Summary of the method: as §1

[5] = compound: Cc1nc(Nc2ncc(C(=O)Nc3c(C)cccc3Cl)s2)cc(N2CCN(CCO)CC2)n1 [dasatinib]
Summary of the method: as §1

[6] = compound: Cc1ncc(-c2ccnc(Nc3ccc(S(C)(=O)=O)cc3)n2)n1C(C)C
Summary of the method: as §1

[7] = compound: Cn1cc(-c2ccc3c(c2)CCN3C(=O)Cc2cccc(C(F)(F)F)c2)c2c(N)ncnc21
Summary of the method: as §1

[8] = compound: Cn1cc(-c2ccc3nnc(C(F)(F)c4ccc5ncccc5c4)n3n2)cn1
Summary of the method: as §1

[9] = compound: FC(F)(F)c1ccc(/C=C/c2nc(COc3ccc(CCCCn4ccnn4)cc3)co2)cc1 [mubritinib]
Summary of the method: as §1

[10] = compound: NC(=O)Nc1cc(-c2cccc(F)c2)sc1C(=O)N[C@H]1CCCNC1
Summary of the method: as §1

[11] = compound: NC(=O)c1cnc(N[C@@H]2CCCC[C@@H]2N)nc1Nc1cccc(-n2nccn2)c1
Summary of the method: as §1

[12] = compound: NC1(c2ccc(-c3nc4ccn5c(=O)[nH]nc5c4cc3-c3ccccc3)cc2)CCC1
Summary of the method: as §1

[13] = compound: NCC(=O)Nc1ccc(-n2nc(C(F)(F)F)cc2-c2ccc3c(ccc4ccccc43)c2)cc1
Summary of the method: as §1

[14] = compound: Nc1ccccc1NC(=O)c1ccc(CNC(=O)OCc2cccnc2)cc1 [entinostat]
Summary of the method: as §1

[15] = compound: O=C(CCCCCCC(=O)Nc1ccccc1)NO [vorinostat]
Summary of the method: as §1

[16] = compound: O=C(CCCCCCNC(=O)c1cnc(N(c2ccccc2)c2ccccc2Cl)nc1)NO [citarinostat]
Summary of the method: as §1

[17] = compound: O=C(O)c1ccc2c(c1)nc(Nc1cccc(Cl)c1)c1ccncc12 [silmitasertib]
Summary of the method: as §1

[18] = compound: O=C1NC(=O)C(c2cnc3ccccn23)=C1c1cn2c3c(cc(F)cc13)CN(C(=O)N1CCCCC1)CC2
Summary of the method: as §1

[19] = compound: c1cc(OCCN2CCCCC2)cc(-c2n[nH]c3ccc(-c4nnc[nH]4)cc23)c1
Summary of the method: as §1

[20] = compound: Cn1cncc1[C@@](N)(c1ccc(Cl)cc1)c1ccc2c(c1)c(-c1cccc(Cl)c1)cc(=O)n2C [tipifarnib]
Summary of the method: as §1

Chain of UniProt Q86VX9 (Q86VX9 whole entry, looked up): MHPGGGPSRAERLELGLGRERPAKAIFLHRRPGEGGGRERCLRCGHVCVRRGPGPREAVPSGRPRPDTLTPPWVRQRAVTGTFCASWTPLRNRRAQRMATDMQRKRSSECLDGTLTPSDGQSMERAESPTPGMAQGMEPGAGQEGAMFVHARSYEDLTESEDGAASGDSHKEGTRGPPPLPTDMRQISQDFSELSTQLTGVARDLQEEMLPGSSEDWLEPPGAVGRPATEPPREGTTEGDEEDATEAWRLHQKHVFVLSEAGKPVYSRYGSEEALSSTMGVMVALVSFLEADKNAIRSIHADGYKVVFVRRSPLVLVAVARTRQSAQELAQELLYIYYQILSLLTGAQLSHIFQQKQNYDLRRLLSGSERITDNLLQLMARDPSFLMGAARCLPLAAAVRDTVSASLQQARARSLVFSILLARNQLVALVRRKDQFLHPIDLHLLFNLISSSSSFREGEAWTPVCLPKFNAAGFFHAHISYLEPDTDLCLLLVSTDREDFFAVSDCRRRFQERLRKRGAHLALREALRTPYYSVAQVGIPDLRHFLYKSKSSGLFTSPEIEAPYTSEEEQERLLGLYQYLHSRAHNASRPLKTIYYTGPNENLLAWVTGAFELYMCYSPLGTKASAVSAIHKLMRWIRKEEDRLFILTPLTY
Chain of UniProt O60890 (O60890 whole entry, looked up): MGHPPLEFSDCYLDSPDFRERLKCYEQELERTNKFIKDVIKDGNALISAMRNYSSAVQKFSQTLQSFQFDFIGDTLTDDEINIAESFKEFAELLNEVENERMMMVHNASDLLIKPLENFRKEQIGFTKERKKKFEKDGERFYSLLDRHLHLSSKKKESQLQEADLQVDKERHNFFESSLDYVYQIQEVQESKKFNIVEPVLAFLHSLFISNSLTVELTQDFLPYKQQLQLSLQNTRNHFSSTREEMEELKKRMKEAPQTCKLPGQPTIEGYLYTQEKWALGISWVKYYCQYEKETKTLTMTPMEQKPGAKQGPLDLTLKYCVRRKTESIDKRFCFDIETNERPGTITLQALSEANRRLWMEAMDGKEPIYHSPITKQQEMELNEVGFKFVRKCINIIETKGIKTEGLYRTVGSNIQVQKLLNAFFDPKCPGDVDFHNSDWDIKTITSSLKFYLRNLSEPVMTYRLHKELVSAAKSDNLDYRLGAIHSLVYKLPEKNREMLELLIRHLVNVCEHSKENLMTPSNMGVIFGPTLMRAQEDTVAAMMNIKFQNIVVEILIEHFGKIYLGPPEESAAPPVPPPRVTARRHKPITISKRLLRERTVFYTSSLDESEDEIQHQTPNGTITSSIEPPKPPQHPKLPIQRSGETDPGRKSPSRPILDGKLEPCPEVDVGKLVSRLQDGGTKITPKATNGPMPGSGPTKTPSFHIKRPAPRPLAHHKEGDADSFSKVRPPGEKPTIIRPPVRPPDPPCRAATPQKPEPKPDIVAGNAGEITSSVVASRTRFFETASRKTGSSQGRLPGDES
Chain of UniProt Q86TA1 (Q86TA1 whole entry, looked up): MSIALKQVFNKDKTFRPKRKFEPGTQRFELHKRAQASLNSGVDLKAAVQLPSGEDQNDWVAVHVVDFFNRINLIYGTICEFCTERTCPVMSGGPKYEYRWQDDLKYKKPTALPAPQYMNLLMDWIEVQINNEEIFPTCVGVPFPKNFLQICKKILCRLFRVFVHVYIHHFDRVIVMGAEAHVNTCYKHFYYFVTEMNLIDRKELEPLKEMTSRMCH
Chain of NA, A0A494C071 (A0A494C071 whole entry, looked up): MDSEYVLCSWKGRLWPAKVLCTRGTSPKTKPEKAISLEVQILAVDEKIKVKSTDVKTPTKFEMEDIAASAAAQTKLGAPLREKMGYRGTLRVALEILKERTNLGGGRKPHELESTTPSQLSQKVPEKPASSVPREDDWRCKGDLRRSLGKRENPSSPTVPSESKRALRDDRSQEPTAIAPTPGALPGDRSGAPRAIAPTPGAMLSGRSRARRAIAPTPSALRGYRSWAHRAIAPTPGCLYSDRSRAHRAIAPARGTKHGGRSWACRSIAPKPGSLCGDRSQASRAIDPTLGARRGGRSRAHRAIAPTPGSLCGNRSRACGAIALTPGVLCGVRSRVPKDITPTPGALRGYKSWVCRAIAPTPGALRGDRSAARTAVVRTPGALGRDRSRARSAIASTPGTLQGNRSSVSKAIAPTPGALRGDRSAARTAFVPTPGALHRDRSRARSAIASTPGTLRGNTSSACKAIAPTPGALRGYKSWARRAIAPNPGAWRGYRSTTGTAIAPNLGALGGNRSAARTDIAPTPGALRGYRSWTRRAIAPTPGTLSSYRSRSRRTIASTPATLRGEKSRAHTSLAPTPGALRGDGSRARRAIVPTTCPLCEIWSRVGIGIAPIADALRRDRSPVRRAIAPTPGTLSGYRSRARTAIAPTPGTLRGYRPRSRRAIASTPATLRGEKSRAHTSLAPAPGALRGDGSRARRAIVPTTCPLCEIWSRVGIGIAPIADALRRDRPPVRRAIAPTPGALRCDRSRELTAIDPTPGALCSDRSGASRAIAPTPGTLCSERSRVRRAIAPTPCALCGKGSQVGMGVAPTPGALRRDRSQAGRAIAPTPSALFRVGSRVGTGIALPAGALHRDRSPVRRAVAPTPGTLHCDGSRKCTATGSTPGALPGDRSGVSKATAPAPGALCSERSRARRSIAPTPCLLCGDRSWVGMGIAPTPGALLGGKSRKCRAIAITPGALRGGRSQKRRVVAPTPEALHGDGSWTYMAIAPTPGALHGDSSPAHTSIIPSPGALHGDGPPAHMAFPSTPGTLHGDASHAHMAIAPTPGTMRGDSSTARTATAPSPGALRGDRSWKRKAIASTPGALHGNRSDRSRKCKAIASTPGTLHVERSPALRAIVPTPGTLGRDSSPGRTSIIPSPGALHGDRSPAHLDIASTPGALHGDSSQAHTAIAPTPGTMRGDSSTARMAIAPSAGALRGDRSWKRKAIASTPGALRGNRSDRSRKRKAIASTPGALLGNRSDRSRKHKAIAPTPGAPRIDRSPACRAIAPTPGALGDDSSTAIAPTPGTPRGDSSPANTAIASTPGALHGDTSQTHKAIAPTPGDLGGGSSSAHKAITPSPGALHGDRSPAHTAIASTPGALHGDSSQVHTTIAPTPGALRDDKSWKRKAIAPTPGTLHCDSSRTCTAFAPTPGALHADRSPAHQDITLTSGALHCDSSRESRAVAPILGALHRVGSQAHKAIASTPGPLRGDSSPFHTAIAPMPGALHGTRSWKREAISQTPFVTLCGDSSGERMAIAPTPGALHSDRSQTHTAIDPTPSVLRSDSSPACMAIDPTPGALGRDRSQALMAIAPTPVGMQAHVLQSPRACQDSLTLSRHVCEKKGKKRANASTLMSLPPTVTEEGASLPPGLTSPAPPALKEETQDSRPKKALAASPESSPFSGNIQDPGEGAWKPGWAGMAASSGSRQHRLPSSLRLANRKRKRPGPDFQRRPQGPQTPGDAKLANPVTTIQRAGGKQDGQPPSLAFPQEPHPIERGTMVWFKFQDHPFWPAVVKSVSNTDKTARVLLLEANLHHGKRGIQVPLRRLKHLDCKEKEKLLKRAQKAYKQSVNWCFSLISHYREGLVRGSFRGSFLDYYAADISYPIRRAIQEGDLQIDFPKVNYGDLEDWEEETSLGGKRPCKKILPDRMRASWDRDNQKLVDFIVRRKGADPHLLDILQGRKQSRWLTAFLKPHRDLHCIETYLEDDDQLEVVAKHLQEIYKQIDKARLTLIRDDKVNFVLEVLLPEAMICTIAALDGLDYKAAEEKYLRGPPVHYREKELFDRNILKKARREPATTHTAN
Chain of UniProt P40261 (P40261 whole entry, looked up): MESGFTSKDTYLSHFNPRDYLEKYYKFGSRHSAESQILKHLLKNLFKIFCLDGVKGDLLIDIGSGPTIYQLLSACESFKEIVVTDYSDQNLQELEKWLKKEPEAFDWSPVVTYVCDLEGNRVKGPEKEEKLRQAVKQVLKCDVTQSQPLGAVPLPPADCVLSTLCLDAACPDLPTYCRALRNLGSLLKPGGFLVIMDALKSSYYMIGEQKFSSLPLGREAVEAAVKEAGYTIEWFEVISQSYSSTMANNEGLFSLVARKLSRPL
Chain of UniProt O60361 (O60361 whole entry, looked up): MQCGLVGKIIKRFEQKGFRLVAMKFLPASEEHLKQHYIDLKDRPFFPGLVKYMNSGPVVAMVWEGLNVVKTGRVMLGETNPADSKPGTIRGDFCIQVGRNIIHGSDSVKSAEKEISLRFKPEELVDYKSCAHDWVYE
Chain of UniProt Q9UK23 (Q9UK23 whole entry, looked up): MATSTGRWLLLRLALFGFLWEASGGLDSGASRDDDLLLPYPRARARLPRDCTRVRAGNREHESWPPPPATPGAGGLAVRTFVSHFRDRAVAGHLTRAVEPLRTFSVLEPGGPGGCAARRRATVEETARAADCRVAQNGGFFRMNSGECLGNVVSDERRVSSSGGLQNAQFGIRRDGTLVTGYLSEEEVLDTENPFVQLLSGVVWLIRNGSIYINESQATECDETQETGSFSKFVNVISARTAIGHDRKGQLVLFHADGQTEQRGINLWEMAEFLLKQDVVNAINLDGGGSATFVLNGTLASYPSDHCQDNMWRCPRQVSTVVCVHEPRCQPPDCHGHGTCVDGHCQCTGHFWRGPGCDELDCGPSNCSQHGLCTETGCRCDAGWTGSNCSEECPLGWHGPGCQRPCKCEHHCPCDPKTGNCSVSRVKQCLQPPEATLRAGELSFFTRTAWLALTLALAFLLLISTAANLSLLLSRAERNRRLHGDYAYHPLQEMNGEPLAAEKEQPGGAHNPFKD
Chain of UniProt O75607 (O75607 whole entry, looked up): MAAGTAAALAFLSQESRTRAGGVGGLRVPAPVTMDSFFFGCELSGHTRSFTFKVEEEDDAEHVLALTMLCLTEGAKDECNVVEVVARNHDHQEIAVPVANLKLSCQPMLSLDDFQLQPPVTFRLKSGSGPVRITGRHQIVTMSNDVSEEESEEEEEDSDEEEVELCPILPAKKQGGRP
Chain of UniProt O75438 (O75438 whole entry, looked up): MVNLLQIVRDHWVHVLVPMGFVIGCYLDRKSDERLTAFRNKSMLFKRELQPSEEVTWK
Chain of UniProt Q69YL0 (Q69YL0 whole entry, looked up): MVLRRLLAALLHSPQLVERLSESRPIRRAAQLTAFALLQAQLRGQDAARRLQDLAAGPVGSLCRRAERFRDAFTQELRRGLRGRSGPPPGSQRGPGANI

Target	log2 fold change [1]	log2 fold change [2]	log2 fold change [3]	log2 fold change [4]	log2 fold change [5]	log2 fold change [6]	log2 fold change [7]	log2 fold change [8]	log2 fold change [9]	log2 fold change [10]	log2 fold change [11]	log2 fold change [12]	log2 fold change [13]	log2 fold change [14]	log2 fold change [15]	log2 fold change [16]	log2 fold change [17]	log2 fold change [18]	log2 fold change [19]	log2 fold change [20]
NDFIP1 (UniProt Q9BT67)	-0.137	-0.08	-0.214	0.354	0.039	0.225	-0.038	-0.072	-0.024	0.104	-0.16	-0.029	-0.249	-0.291	-0.051	0.025	0.27	0.352	0.007	–
MOB3B (UniProt Q86TA1)	-0.023	0.034	-0.168	-0.397	–	0.032	0.222	–	0.109	–	-0.082	-0.288	-0.021	–	-0.049	–	-0.023	–	–	0.01
NA, A0A494C071	-1.12 (active)	-0.057	0.074	0.329	0.029	-0.439	0.001	–	0.094	–	-0.484	-0.407	-0.153	–	0	0.023	0.212	-0.022	-0.086	–
NAGPA (UniProt Q9UK23)	-0.076	-0.142	-0.082	0	0.053	0.014	0.023	–	-0.091	0.051	-0.045	0.03	–	0.04	-0.122	0.074	-0.237	0.043	-0.023	0.245
NCBP2AS2 (UniProt Q69YL0)	-0.504 (active)	-0.018	0	0.045	-0.021	0.031	0.002	0.021	0.006	-0.21	-0.161	-0.312	-0.157	-0.004	0.024	0	0.024	–	-0.046	-0.001
NDUFB1 (UniProt O75438)	-0.116	0.028	0.095	0.009	–	-0.028	0.004	–	0.022	0.053	-0.114	-0.007	-0.134	0.055	0.108	-0.026	-0.014	-0.124	0.012	0.038
MT-ND2 (UniProt P03891)	0	-0.173	-0.006	0.018	-0.459 (active)	-0.171	0.279	0.11	-0.01	–	0.146	-0.128	0.036	–	0.036	–	-0.01	–	–	0.383
MON1A (UniProt Q86VX9)	-0.011	-0.112	-0.163	-0.056	0.017	0.138	–	-0.009	-0.012	0.016	–	0.001	–	-0.005	0.017	0.161	-0.157	-0.013	-0.275	0.082
NFYB (UniProt P25208)	-0.086	-0.006	0.074	-0.067	0.124	0.034	-0.012	-0.06	0.127	-0.022	0.102	-0.074	0.069	-0.001	-0.038	-0.006	0.043	–	0.033	-0.019
NNMT (UniProt P40261)	-0.038	0.068	0.015	0.005	0.037	-0.021	0.052	–	0.094	0.013	-0.04	-0.179	-0.037	-0.056	0.128	-0.023	0.013	-0.042	0.139	-0.002
NIPSNAP3B (UniProt Q9BS92)	-0.085	-0.054	-0.029	0.01	-0.044	0.013	0.109	–	0.083	0.279	0.011	-0.069	0.053	-0.001	-0.064	0.137	-0.022	–	-0.09	-0.018
OPHN1 (UniProt O60890)	-0.035	-0.134	-0.088	0.051	-0.04	0.093	0.028	0.099	0.035	0.073	-0.134	-0.056	–	-0.084	0.128	0.021	0.031	-0.046	0.094	–
NELFCD (UniProt Q8IXH7)	0.116	-0.111	-0.233	-0.003	-0.158	0.064	0.061	–	–	–	-0.005	–	-0.321	–	0.234	–	–	-0.12	–	0.035
NMU (UniProt P48645)	-0.01	0.152	0.011	-0.022	0.16	-0.012	-0.394	-0.11	–	–	-0.023	–	0.132	–	0.041	0.043	–	0.144	-0.08	0.276
MLX (UniProt Q9UH92)	-0.022	0.094	-0.11	-0.01	0.008	-0.11	-0.054	-0.097	-0.061	0.144	-0.115	-0.177	–	0.005	0.095	0.139	-0.091	-0.086	-0.175	-0.122
MYO19 (UniProt Q96H55)	0.007	-0.068	-0.022	-0.045	-0.111	0.038	-0.099	-0.069	–	–	-0.112	–	0.051	–	0.029	–	–	0.232	–	0.048
NME2P1 (UniProt O60361)	0.058	0.059	-0.236	-0.014	–	-0.107	-0.081	-0.013	0.073	0.07	-0.146	-0.124	-0.306	-0.01	0.036	-0.114	0.048	-0.011	-0.161	-0.055
NA, A0A2R8Y3M9	-0.605	0.19	0.035	-0.091	-0.013	0.31	0.503	-0.117	–	-0.104	-0.17	–	–	-0.011	0.372	–	–	–	–	0.08
NPM3 (UniProt O75607)	0.017	-0.027	-0.045	0.062	0.101	-0.121	0.043	-0.028	-0.035	0.029	0.02	0.216	0.017	-0.019	-0.023	-0.059	0.137	–	-0.101	0.071
